The whole screen tested about 330,000 compounds, of which about 5,800 (1.8%) were called active. Many of the other results were omitted from the sample, so actives are more common in it than they were. A number with no mark means an inactive call. No stated cut-off is given here; in the data, active means inhibition mostly above about 38% (no sharp cut-off); inactive means mostly below about 40%.

One may read the inhibition as the drop in the measured response relative to a control, in per cent.

Chain of Orexin/Hypocretin receptor type 1 (Homo sapiens) (O43613 whole entry, looked up): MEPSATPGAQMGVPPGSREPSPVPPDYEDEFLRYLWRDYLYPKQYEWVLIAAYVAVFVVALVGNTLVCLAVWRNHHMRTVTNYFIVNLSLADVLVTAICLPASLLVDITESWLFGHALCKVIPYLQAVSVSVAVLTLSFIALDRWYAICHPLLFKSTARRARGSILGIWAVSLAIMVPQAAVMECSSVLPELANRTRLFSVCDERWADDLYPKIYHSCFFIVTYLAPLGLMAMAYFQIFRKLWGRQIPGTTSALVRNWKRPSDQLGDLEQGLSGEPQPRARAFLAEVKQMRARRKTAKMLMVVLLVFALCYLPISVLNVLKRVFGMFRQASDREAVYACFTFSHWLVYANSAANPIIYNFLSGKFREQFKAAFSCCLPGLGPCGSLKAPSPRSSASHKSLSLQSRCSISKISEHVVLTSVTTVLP

This assay concerns the target Orexin/Hypocretin receptor type 1 (Homo sapiens) (UniProt O43613). Briefly: blocks the human orexin 1 receptor (AID 485270).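 Further: 0% = agonist challenge alone and 100% = reference antagonist.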 The following applies: OX1R-expressing cells, FRET antagonist read-out; at 6.6 µM; hits give high values.
For `COc1ccccc1N1CC(C(=O)Nc2ccc(S(=O)(=O)N3CCOCC3)cc2)CC1=O` (stereo not given), the inhibition is 91.1% (active).
For `Cc1ccc(Nc2nc(CSc3nnnn3-c3ccccc3)cc(=O)[nH]2)cc1`, the inhibition is 81.8% (active).
The same measure for `C=CCn1c(SCn2nnc3ccccc3c2=O)nnc1-c1ccc(Cl)cc1`: 25%; for `CC(=O)c1c(C)[nH]c(C(=O)COC(=O)CCOc2ccc(C)cc2)c1C`: 11.2%; for `COc1ccc(-c2sc3ccccc3c2-c2ccc(OCCN3CCOCC3)cc2)cc1`: -1.97%.
The same measure for `COc1ccccc1CNC(=O)c1ccc(Cl)c(S(=O)(=O)N2CCCC2)c1`: 16.6%; for `Cc1ccc(S(=O)(=O)N2[C@@H](c3ccccc3F)C(C(=O)O)=CC[C@H]2c2ccc(Cl)cc2)cc1`: 64.8% (active); for `O=C(CSCc1ccccc1)Nc1ccccc1`: 4.92%.
The same measure for `CC(=O)Oc1ccccc1C(=O)Nc1ncc([N+](=O)[O-])s1`: 86% (active); for `COc1cccc(CC2(CO)CCCN(CC3=Cc4cc(OC)ccc4OC3)C2)c1` (stereo not given): 25.7%; for `O=[n+]1c2c(n([O-])c3cc(Br)ccc31)CCC2`: 66% (active).
As for `COc1ccc(S(=O)(=O)N2CCN(c3cnccn3)CC2)cc1`, the inhibition was 16.4%.
The same measure for `CN(Cc1ccc(CNC[C@H]2O[C@@H](n3cnc4c(N)ncnc43)[C@H](O)[C@@H]2O)o1)S(C)(=O)=O`: -3.7%.
The same measure for `O=C(CN1C(=O)NC2(CCCCCC2)C1=O)Nc1ccc([N+](=O)[O-])cc1`: 11.2%.
The same measure for `O=C(CN1C(=O)/C(=C/c2ccccc2F)Sc2ccccc21)NCc1cccnc1`: 46.6% (active).
In the case of `CC(C)n1cnc2c(NCc3ccccc3)cc(N[C@@H](CO)Cc3ccccc3)cc21`, the inhibition is 33.2%.
The same measure for `CCn1c(=S)[nH]c2cc(S(=O)(=O)N3CCOCC3)ccc21`: 8.76%.
The same measure for `CCc1ccc(C(=O)N2CCN(S(=O)(=O)c3sc(C(=O)O)c(C)c3C(=O)O)CC2)cc1`: 0.64%; for `CN(C)C(=O)CCc1ccc2c3c([nH]c2c1)[C@]1(CCc2ccccc2)[C@@H](C(=O)N2CCCCC2)C[C@H](CC(=O)NCCC2=CCCCC2)C(=O)N1CC3`: 10.4%; for `Cc1cccc(C)c1Nc1nnc(SCC(=O)NCCCN2CCCC2=O)s1`: 5.99%.
The same measure for `COc1ccc(CN(Cc2ccc(OC)cc2)C(=O)c2cccs2)cc1`: 5.1%.
Consider `CN1CCN(/N=C2/C(=O)Nc3ccc([N+](=O)[O-])cc32)CC1`, for which the inhibition is 72.6%.
The same measure for `N#Cc1c(NC(=O)CCCN2C(=O)c3ccccc3C2=O)oc(-c2ccccc2)c1-c1ccccc1`: 48.7% (active).
For `CCOc1ccc(N2CC(C(=O)NCCN3C(=O)S/C(=C\c4cccnc4)C3=O)CC2=O)cc1` (stereo not given), the inhibition was 55.7% (active).
Regarding `Cc1c(CN2CC[C@@H](N3CCN(c4ccccn4)CC3)[C@H](O)C2)[nH]c2ccc(F)cc12`, the inhibition was -1.02%.
The same measure for `O=C(COC(=O)c1ccc(Br)o1)NC12CC3CC(CC(C3)C1)C2`: 1.86%; for `Cc1cccc(N2O[C@H]3C=CC2CCCC3)n1`: 3.41%; for `O=C(NCc1ccccc1)c1onc(CSc2ccncc2)c1C(=O)NCc1ccccc1`: 16.4%.
The same measure for `CC(CNC(=O)Cn1cnc2c(OCc3ccccc3)ncnc21)c1ccccc1` (stereo not given): 3.56%.
As for `O=C1[C@@H](c2ccccc2)[C@@H](c2ccccc2)N1c1cccnc1`, the inhibition is 26%.
The same measure for `O=C(NCCC(=O)N1O[C@@H]2C=C[C@H]1C2)OCC1c2ccccc2-c2ccccc21`: 7.51%; for `O=C(O)c1ccc(NS(=O)(=O)c2ccc3c(c2)C(=O)c2cc(S(=O)(=O)Nc4ccc(C(=O)O)cc4)ccc2-3)cc1`: 18.6%; for `Cc1c(C(=O)N2CC(C)OC(C)C2)sc2nc(-c3ccccc3)cn12` (stereo not given): 19.5%.
The same measure for `N#C/C(=C1/CCCN1)c1ccccn1`: 5.71%; for `O=C(CCS(=O)(=O)c1cccc2nsnc12)N1CCN(c2ccccc2F)CC1`: 73% (active); for `CN(CC(=O)NCCc1ccc(S(N)(=O)=O)cc1)CC(=O)Nc1ccc(F)c(F)c1F`: -2.07%.
Turning to `Cc1ccc(C(=O)Nc2nnc(C3=COCCO3)o2)cc1C`, the inhibition was 9.95%.
The same measure for `CSCCC(NC(=O)c1ccc(=O)n(C)n1)c1nc2ccccc2[nH]1` (stereo not given): 12.2%; for `O=[N+]([O-])c1c(NCCO)cc(Sc2nc3ccccc3s2)c2nonc12`: 90.3% (active).
Turning to `CCC(CO)Oc1cc(NC(=O)c2cccc3ccccc23)c2ncn(C(C)C)c2c1` (stereo not given), the inhibition is 12.5%.
The same measure for `Fc1ccccc1/C=N/n1c(-c2cccnc2)n[nH]c1=S`: 11.6%; for `O=C(O)CCC(=O)Nc1nc2ccc([N+](=O)[O-])cc2s1`: 78.8% (active); for `CCOC(=O)[C@H]1[C@H]2COc3cc(OC)ccc3[C@@H]2N2C(=O)CN(Cc3ccc(Cl)cc3)C(=O)[C@@]12C`: 7.39%.
The same measure for `Cc1cc(C)nc(N/N=C/c2c(C)oc3ccccc23)n1`: 24.7%; for `O=C(O)C1CCCN(S(=O)(=O)c2cccc3cccnc23)C1` (stereo not given): 4.71%.
The same measure for `CC(=O)N1CCCc2cc(S(=O)(=O)N3CCCC(C(=O)N4CCN(c5cccc(Cl)c5)CC4)C3)ccc21` (stereo not given): 39.7% (active); for `CC[C@]12c3[nH]c4ccc(Cl)cc4c3CCN1C(=O)[C@@H](CC(=O)NCCCOC)C[C@@H]2C(=O)N1CCN(C(=O)c2ccco2)CC1`: 1.35%.
Regarding `Cc1cccc(-c2noc(-c3ccc(F)cc3)n2)c1`, the inhibition was 1.69%.
For `O=C(NCCCCCCNC(=O)NCc1ccco1)NCc1ccco1`, the inhibition is 10.8%.
Take `Cc1cc(C(=O)O)ccc1[N+](=O)[O-]`: the inhibition is 1.62%.
The same measure for `CCCc1cc(=O)[nH]c(SCC(=O)Nc2ccc(C(=O)Nc3ccccc3OC)cc2)n1`: 14.2%; for `Cc1ccc(NC(=O)CN2CCC(C(N)=O)CC2)cc1[N+](=O)[O-]`: 50.4% (active); for `O=C(CCCNS(=O)(=O)c1cccc2nsnc12)NCCN1CCN(c2ccccc2F)CC1`: 26.2%.
On to `O=C(Oc1ccc(Br)cc1C(=S)N1CCOCC1)c1cccc([N+](=O)[O-])c1`, for which the inhibition was 18.1%.
The same measure for `CN1C(=O)[C@H]2[C@@H](/C=C/c3ccccc3)N3C(=O)CN(Cc4ccc(-c5ccccc5)cc4)C(=O)[C@@]3(C)[C@H]2C1=O`: -0.45%; for `COc1ccc(NC(=O)C2CCCN(S(=O)(=O)c3cccc4cccnc34)C2)cc1OC` (stereo not given): 22.1%.
The same measure for `COc1ccc(/C=N/NC(=O)c2ccc3c(c2)OCCO3)c(OC)c1`: 22.9%; for `Nc1ncnc2c1ncn2[C@@H]1O[C@H](CNS(=O)(=O)c2ccc(-c3ccno3)s2)[C@@H](O)[C@H]1O`: 6.23%.
The same measure for `c1ccc2sc(NN=C3CCCC3)nc2c1`: 3.98%; for `O=C(NCCN1C(=O)S/C(=C\c2cccnc2)C1=O)c1cccc(OC(F)F)c1`: 33.8%.
Regarding `Cc1nc(C)c(-c2nnc(-c3cccc(S(=O)(=O)N(C)C)c3)o2)cc1C(=O)NN`, the inhibition is 1.5%.
Consider `CSc1ncccc1C(=O)NCC(c1ccco1)N1CCCCC1` (stereo not given), for which the inhibition was 1.61%.
Consider `CSCCC(NC(=O)c1cc([N+](=O)[O-])cc([N+](=O)[O-])c1)c1nc2ccccc2[nH]1` (stereo not given), for which the inhibition is 82% (active).
Regarding `COc1ccc(-c2noc(-c3cccc(OC)c3OC)n2)cc1OC`, the inhibition is 45.8% (active).
The same measure for `COc1ccc(C)cc1NC(=O)CSc1cccc[n+]1[O-]`: -5.73%.
In the case of `O=C(CSc1nnc(-c2ccc([N+](=O)[O-])cc2)o1)Nc1ccccn1`, the inhibition is 20.6%.
Regarding `COc1cc(C(=O)Nc2oc(-c3ccccc3)c(-c3ccccc3)c2C#N)cc(OC)c1OC`, the inhibition is 24.6%.
Regarding `COc1cc(NC(=O)COC(=O)c2ccc([N+](=O)[O-])s2)cc(OC)c1OC`, the inhibition is 47.4% (active).
The same measure for `C=CC[C@H](CC(=O)OC(C)(C)C)C(=O)OC[C@H]1CCCN1C(=O)[C@H](CC=C)CC(=O)N(CCO)Cc1ccccc1`: 2.54%; for `Cc1ccc(C(=O)N2CCCC(c3ccccc3)=N2)cc1`: 64.4% (active).
The same measure for `C=CC[C@@H](CC(=O)N[C@H](CO)Cc1ccccc1)C(=O)N[C@H](C)COC(=O)[C@@H](CC=C)Cc1ccc(F)cc1`: 20.2%.
The same measure for `Cc1noc(C)c1NC(=O)Nc1ccc2c(c1)C(=O)N([C@H](C)CO)C[C@H](C)[C@@H](CN(C)C(=O)Nc1ccccc1)O2`: -3.75%; for `CC1CCN(S(=O)(=O)c2ccc(NC(=O)C3CC(=O)N(c4ccccc4)C3)cc2)CC1` (stereo not given): 25.5%.
On to `COc1cc(NC(=O)COC(=O)c2cc(S(=O)(=O)N3CCOCC3)ccc2F)cc(OC)c1`, for which the inhibition is 15.3%.
On to `COc1ccccc1-c1sc2ccccc2c1C#CC1(O)CCCCC1`, for which the inhibition was 6.27%.
Regarding `CC(C)NC(=O)Nc1cccc2c1O[C@@H](CN(C)S(=O)(=O)c1ccc(F)cc1)[C@@H](C)CN([C@H](C)CO)C2=O`, the inhibition is 3.93%.
In the case of `Cn1nnnc1SCC(=O)Nc1sccc1C(N)=O`, the inhibition is -1.46%.
The same measure for `C[C@@H]1C(c2ccc(F)cc2)=NN(c2ccc(Br)cc2)[C@H]1C(=O)N1CCOC1=O`: 13.5%; for `Cc1cccc(NS(=O)(=O)c2ccc(C)c(C(=O)NCc3cccnc3)c2)c1`: 6.94%.
For the molecule `CC(C)(C)OC(=O)C[C@@H]1C/C=C\C[C@@H](CC(=O)N(CCO)Cc2ccccc2)C(=O)N[C@H](Cc2ccccc2)COC1=O`, the inhibition is 13.4%.
With `O=C(Nc1ccc(N2CCOCC2)cc1)c1cccc(S(=O)(=O)N2CCOCC2)c1`, the inhibition is 1.87%.
Consider `COc1cc(C(=S)N2CCOCC2)cc(OC)c1OC(=O)c1ccc([N+](=O)[O-])cc1[N+](=O)[O-]`, for which the inhibition is 113% (active).
In the case of `O=C(C1CCCO1)N1CCC(c2nc3ccccc3[nH]2)CC1` (stereo not given), the inhibition is -1.4%.
The same measure for `CSc1ccccc1OCc1cc(C(=O)N(C)CCc2c(C)n[nH]c2C)no1`: 43.7% (active); for `CCOC(=O)Cc1ncccc1C(=O)Nc1ccc(OC)cc1`: 25.1%.
